This note sets out measurements from PubChem BioAssay (NCATS).

Assay [1] addresses Furin (Homo sapiens) (UniProt P09958). Put plainly: Furin counterscreen qHTS for Zika virus inhibitors (AID 1347149). Further: nearly all actives have a fitted effect of over 70% in size. Further: potency means the concentration at half of the fitted maximal effect. Put shortly: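 Fluorogenic cleavage of BOC-RVRR-AMC (2 microM final, Km ~15 µM) was monitored (ex 340, em 450 nm) at 37C after 15 min RT preincubation of 5 nM furin with compounds in HEPES pH 7.0 buffer with CaCl2 and Triton X-100. Percent inhibition was fitted to a 4-parameter Hill curve.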
(In general: The purpose of a counterscreen is to sort out artefacts and off-target activity.)

In assay [2] the test system is Zika virus NS2B-NS3 protease (linked construct). The experiment in a line: Confirmatory screen NINDS AMC qHTS for Zika virus inhibitors (AID 1347152). Further: nearly all actives have a fitted effect of over 70% in size. Further: potency means the concentration at half of the fitted maximal effect. The gist of the method:
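In this dose-response qHTS, AMC release from 10 microM Bz-Nle-KRR-AMC by 1 nM linked protease is measured over 15 minutes (about 20% conversion) at pH 8.0. Percent inhibition is fitted to a 4-parameter Hill curve.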
Background: In qHTS, concentration-response curves come from the screen itself.

Assay [3] concerns Zika virus NS2B-NS3 protease (unlinked complex). The experiment in a line: Confirmatory screen GU AMC qHTS for Zika virus inhibitors (AID 1347153).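 Further: enzyme at 25 nM with substrate at 10 µM below its Km of 18.3 µM; potency means the concentration at half of the fitted maximal effect; nearly all actives have a fitted effect of over 70% in size.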 The gist of the method: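 Noncovalent NS2B hydrophilic domain/NS3 protease complex (25 nM) in 10 mM Tris-HCl pH 8.0, 0.01% Tween 20 was preincubated 15 min at room temperature with compounds. Then 10 µM AMC substrate (Km 18.3 µM) was added; fluorescence was read over 15 min and fitted to a 4-parameter Hill equation.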

Assay [4] is described as follows: ZIKV-mCherry secondary qHTS for Zika virus inhibitors (AID 1347158). Further: potency means the concentration at half of the fitted maximal effect. Put shortly:
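Vero cells, 5,000/well, plated overnight at 37 °C, then compound added and infected with recombinant ZIKV-mCherry at MOI 1 for 48-72 h. PFA-fixed, Hoechst nuclear stain, high-content imaging; cells with mCherry intensity above 450 RFU scored infected, reported as percent infection.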

The test system of assay [5] is Zika virus NS2B-NS3 protease (linked). Put plainly: 384 well plate NINDS AMC confirmatory qHTS for Zika virus inhibitors (AID 1347163).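 Further: linked protease at 5 30 or 60 nM final depending on run; fluorescence of AMC released from Ac-VKTGKR-AMC peptide cleaved by the protease; top concentration of the series differs between compounds; nearly all actives have a fitted effect of over 50% in size.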 Put shortly:
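Linked protease 5/30/60 nM final; cpds up to 1 mM final, ~15 min preinc. Substrate Ac-VKTGKR-AMC 30 microM final. RT, dark, 25 min; FI ex 355/em 460; normalized to no-enzyme/no-inhibitor ctrls.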

Assay [6] concerns Zika virus NS2B-NS3 protease (linked construct). The experiment in a line: 384 well plate NINDS Rhodamine confirmatory qHTS for Zika virus inhibitors (AID 1347164). Further: nearly all actives have a fitted effect of over 65% in size. Further: potency means the concentration at half of the fitted maximal effect. The gist of the method:
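Compounds are incubated about 15 minutes with linked protease (5, 30 or 60 nM final). Rhodamine 110-tagged Ac-LKRR substrate (10 microM final) is added and fluorescence measured after 25 minutes.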

Assay [7] is described as follows: Tertiary RLuc qRT-PCR qHTS assay for Zika virus inhibitors (AID 1347169). Further: nearly all actives have a fitted effect of over 55% in size. Further: potency means the concentration at half of the fitted maximal effect. The gist of the method:
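Orthogonal cell-based infection assay using recombinant ZIKV-RLuc (Cambodian) in Vero cells; compound added prior to virus at MOI 1-2. Incubation lasts 48-72 hrs at 37 degrees C before live-cell Renilla substrate is added and luminescence measured.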

In assay [8] the test system is Zika virus NS2B-NS3 protease (unlinked). The experiment in a line: Optimization of GU AMC qHTS for Zika virus inhibitors: Unlinked NS2B-NS3 protease assay (AID 1347151). Further: potency means the concentration at half of the fitted maximal effect; nearly all actives have a fitted effect of over 80% in size. Put shortly:
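Percent inhibition is derived from the 15-min change in AMC fluorescence, normalized against no-inhibitor and no-enzyme controls, then fitted to a 4-parameter Hill curve. Aprotinin was the intraplate control.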

Assay [9] can be described thus: Vero cells viability qHTS for Zika virus inhibitors (AID 1347167). Put shortly: (§1)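 Counter-screen for cytotoxicity of hits from NS2B-NS3 protease qHTS. Overnight-attached cells (2.5 x 10^5 cells/mL, DMEM/4% FBS) were dosed in titration, incubated 24 to 48 hours, then assayed by CellTiter Glo.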
Assay [10] in a line: HepG2 cells viability qHTS for Zika virus inhibitors (AID 1347168). The gist of the method:
as §1

The nature of assay [11]: Confirmatory screen GU Rhodamine qHTS for Zika virus inhibitors qHTS (AID 1347157). Further: potency means the concentration at half of the fitted maximal effect; nearly all actives have a fitted effect of over 70% in size. The gist of the method:
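Percent inhibition derives from the 15-min fluorescence change (ex 480, em 540 nm), normalized to no-enzyme and no-inhibitor wells. Reactions contained 25 nM NS2B-NS3 complex and 1.5 microM substrate in 10 mM Tris-HCl pH 8.0.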

Assay [12] can be described thus: Confirmatory screen NINDS Rhodamine qHTS for Zika virus inhibitors (AID 1347161). Further: potency means the concentration at half of the fitted maximal effect; nearly all actives have a fitted effect of over 60% in size. Put shortly: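 Rhodamine110-peptide cleavage (1.5 µM substrate) by 25 nM linked NS2B-NS3 enzyme at pH 8.0 (Tris, Tween 20), after 15 min RT preincubation with compounds; 15-min fluorescence change normalized to controls and Hill-fitted.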

Records with an inconclusive call do not appear. Active and inactive are the calls of the source. The call rests on the fitted dose curve; in most records, active means well fitted curve in the direction sought with a large enough effect; inconclusive means small, poorly fitted or top-dose-only effect, or another doubt; inactive means no such curve, though single readings can be large; an effect the other way counts as inactive or inconclusive.

Chain of Furin (Homo sapiens) (P09958 whole entry, looked up): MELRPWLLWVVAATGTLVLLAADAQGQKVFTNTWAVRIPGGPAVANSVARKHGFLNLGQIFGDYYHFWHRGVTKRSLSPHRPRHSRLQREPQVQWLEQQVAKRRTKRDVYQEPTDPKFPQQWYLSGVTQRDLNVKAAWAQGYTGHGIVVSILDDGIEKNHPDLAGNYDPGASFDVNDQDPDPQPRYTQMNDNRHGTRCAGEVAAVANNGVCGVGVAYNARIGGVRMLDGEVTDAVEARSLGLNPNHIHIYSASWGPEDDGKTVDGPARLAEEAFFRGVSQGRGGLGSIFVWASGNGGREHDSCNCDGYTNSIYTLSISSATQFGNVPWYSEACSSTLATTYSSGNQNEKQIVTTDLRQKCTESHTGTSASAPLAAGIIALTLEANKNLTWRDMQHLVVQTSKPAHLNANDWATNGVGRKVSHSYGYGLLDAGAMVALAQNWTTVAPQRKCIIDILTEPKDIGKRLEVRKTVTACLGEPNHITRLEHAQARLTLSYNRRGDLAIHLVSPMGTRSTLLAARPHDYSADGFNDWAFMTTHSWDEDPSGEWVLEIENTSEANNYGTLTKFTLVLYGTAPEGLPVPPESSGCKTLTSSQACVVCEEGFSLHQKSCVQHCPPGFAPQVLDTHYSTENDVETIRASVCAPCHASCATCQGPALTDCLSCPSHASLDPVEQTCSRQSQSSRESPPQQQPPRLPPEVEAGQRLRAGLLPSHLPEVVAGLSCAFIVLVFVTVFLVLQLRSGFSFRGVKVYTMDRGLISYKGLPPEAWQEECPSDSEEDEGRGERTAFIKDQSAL

`O=[S+]([O-])([O-])c1ccc2c(c1)cc([S+](=O)([O-])[O-])c1nn(-c3ccc(/C=C/c4ccc(-n5nc6c([S+](=O)([O-])[O-])cc7cc([S+](=O)([O-])[O-])ccc7c6n5)cc4[S+](=O)([O-])[O-])c([S+](=O)([O-])[O-])c3)nc12`: the Potency entry in assay [1], in [4] and in [5] was “inactive” in each case. Besides, the Potency in [2] is 49.4 µM (active); in [3], 49.4 µM (active); in assay [6], 11.2 µM (active); in [7], 6.58 µM (active).

In the case of `O=C(OCc1cc(=O)n2c3c(sc2n1)CCCC3)c1cccc(NC(=O)c2ccccc2F)c1`, in [1], the Potency was 59.1 µM (active).

With `CC(C)C(NC(=O)C(CCCN=C(N)N)NC(=O)NC(Cc1ccccc1)C(=O)O)C(=O)NC(C=O)CCCN=C(N)N` (stereo not drawn), in assay [1], the Potency is 11.2 µM (active).

`CN1CCN(C(=O)CCN2C(=O)/C(=C\c3ccccc3F)SC2=S)CC1`: the Potency result in [1], in assay [6], in assay [9], in [10] and in assay [7] was “inactive” each time. In assay [8], the Potency was 49.4 µM (active).

In the case of `NC(=O)[C@@H](CCCN=C(N)N)NC(=O)[C@@H](CCCN=C(N)N)NC(=O)[C@@H](CCCN=C(N)N)NC(=O)[C@@H](CCCN=C(N)N)NC(=O)[C@@H](CCCN=C(N)N)NC(=O)[C@H](N)CCCN=C(N)N`, the Potency in assay [1] is 2.51 µM (active).

`O=C(O)c1ccc2c(ccc3nn(-c4ccc(/C=C/c5ccc(-n6nc7ccc8cc(C(=O)O)ccc8c7n6)cc5[S+](=O)([O-])[O-])c([S+](=O)([O-])[O-])c4)nc32)c1`: the Potency entry in assay [1], in assay [5] and in assay [7] was “inactive” each time. Moreover, the Potency is 2.82 µM (active) in [11], 4.47 µM (active) in [4], 6.31 µM (active) in [12] and 12.6 µM (active) in assay [6].

For the compound `N#Cc1ccc(OCC2CN(Cc3c[nH]c4ccccc34)C(=O)c3c(ccnc3-c3ccc(OCC(=O)O)cc3)O2)cc1` (stereo not drawn), the Potency entry in [1], in [2], in [4] and in assay [7] was “inactive” each time. In addition, in assay [6], the Potency is 39.8 µM (active).
